The values below come from PubChem BioAssay AID686978 (National Center for Advancing Translational Sciences (NCATS), 2013).

Hit rate of the full screen: of about 420,000 compounds, about 64,000 (15%) were called active. About 27% were inconclusive and are not listed. The call rests on the fitted dose curve; in most records, active means well fitted inhibition curve with a large enough effect; inconclusive means small, poorly fitted or top-dose-only effect; inactive means flat fitted curve, though single readings scatter. A selection follows. Entries that show only a call come without a potency.
Potency means the concentration at half of the fitted maximal effect.

A short description of this experiment: qHTS for Inhibitors of human tyrosyl-DNA phosphodiesterase 1 (TDP1): qHTS in cells in absence of CPT. Further: nearly all actives have a fitted effect of over 55% in size. The note with it: DT40 Tdp1-/- hTDP1 cells, no CPT, ATP luminescence, 48 h; activity change, negative = growth inhibition: at 46.2 µM (top of the series). An outline of the steps:
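Chicken DT40 Tdp1-/- cells stably complemented with human TDP1 were seeded at 400 cells/well with DMSO in place of 20 nM camptothecin. After compound pinning, cells grew at least 48 hr at 37 °C; viability read by CellTiter-Glo luminescence.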
For `N/C(=N\OC(=O)CCCC(=O)O)c1ncc(C(F)(F)F)cc1Cl`, the Potency entry was “inactive”.
Take `COC(=O)C1CCCCN1C(=O)c1ccc(OC2CCN(C(C)=O)CC2)c(OC)c1` (centres undefined): the Potency result was “inactive”.
With `COc1ccc(OC)c(S(=O)(=O)n2c([N+](=O)[O-])cnc2C)c1`, the Potency entry is “inactive”.
Next, `COc1ccc(CCNCc2c(-c3ccccc3)n(C)c3ccccc23)cc1`: 16.4 µM (active); `Cc1ccc(CNC(=O)CCC(=O)N2CC(C)Sc3ccccc32)cc1` (centres undefined): “inactive”.
With `COC(=O)c1ccc(COC(=O)c2cnccn2)cc1`, the Potency entry is “inactive”.
Take `COc1ccc(C2=NN(C(=O)c3ccccc3C(=O)O)C(c3ccccc3O)C2)cc1` (centres undefined): the Potency result was “inactive”.
In the case of `O=c1c(-c2cccc(Cl)c2)c[nH]n1-c1ccccc1`, the Potency is 16.4 µM (active).
Next, `C=CCn1c(COc2ccccc2F)nnc1SCC(=O)N1CC(=O)Nc2ccccc21`: “inactive”; `CC(C)C[C@@H]1COc2cc(N3CCC[C@@H]3CO)ccc2S(=O)(=O)N1`: “inactive”; `c1cnc(N2CCN(c3ccc4ccccc4n3)CC2)nc1`: 18.4 µM (active).
As for `COc1ccc(-c2nc(CN3CCN(c4ncccn4)CC3)c(C)o2)cc1C`, the figure is 20.6 µM (active); as for `Cc1ccccc1OCC(=O)Nc1ccc(N2CCN(C(=O)C(C)C)CC2)c(Cl)c1`, 6.51 µM (active).
As for `COCCn1c(CCC(=O)Nc2cc(C)ccc2C)nc2cccnc21`, the Potency result is “inactive”.
For `COc1cccc(OC)c1C(=O)Nc1sc2c(c1C(N)=O)CCCC2`, the Potency entry was “inactive”.
As for `CCCc1nn2c(=O)cc(CSCC(=O)Nc3cccc(C)c3)nc2s1`, the entry is “inactive”; as for `COC(=O)C1=NN(c2ccccc2)C2C(=O)N(c3ccccc3OC)C(=O)C12` (centres undefined), “inactive”.
Next, `CCCCSc1ncnc2c1sc1nc(N3CCOCC3)c3c(c12)CCCC3`: “inactive”.
Next, `Cc1cc(NC(=O)CN2C(=O)NC(CCc3ccccc3)C2=O)no1` (centres undefined): “inactive”; `COc1ccc(S(=O)(=O)N2CCC(C(=O)OCC(=O)c3ccccc3)CC2)cc1[N+](=O)[O-]`: “inactive”; `COc1ccc(N(CC(=O)NCCc2ccc(Cl)cc2)S(=O)(=O)c2c(C)nn(C)c2C)cc1`: 20.6 µM (active).
For the compound `COc1ccccc1C(=O)NC(CCSC)C(=O)N1CCN(C/C=C/c2ccccc2)CC1` (centres undefined), the Potency was 20.6 µM (active).
As for `Cc1ccc(N(C(=O)C(F)(F)F)C(C(=O)NC2CCCCC2)c2ccncc2)cc1C` (centres undefined), the figure is 18.4 µM (active); as for `CCn1c(SCC(=O)NC2CC2)nnc1-c1ccccn1`, “inactive”.
As for `CC(=O)NS(=O)(=O)c1ccc2c(c1)Cc1cc(S(=O)(=O)NC(C)=O)ccc1-2`, the entry is “inactive”; as for `C=C(C)COc1ccc(-c2n[nH]c(C)c2-c2ccccc2)c(O)c1`, 16.4 µM (active).
As for `O=C(CSc1nnc(-c2cccnc2)n1CCc1ccccc1)NCc1ccccc1`, the Potency result is “inactive”.
`CN(CC(=O)Nc1ccccc1Cl)C(=O)COc1cccc2c1OC(C)(C)C2`: the Potency entry is “inactive”.
Regarding `Cc1ccc2c(c1)N(CC(=O)N1CCOCC1)C(=O)CO2`, the Potency result is “inactive”.
As for `O=C(CCN1CCc2ccccc2C(O)(c2ccccc2)C1)c1ccc2c(c1)OCCO2` (centres undefined), the figure is 2.91 µM (active); as for `CCc1nnc(NS(=O)(=O)c2ccc(NS(=O)(=O)c3ccccc3)cc2)s1`, “inactive”; as for `C/C(O)=C\c1nc(=O)c2c(C)cc(C)nc2n1-c1ccccc1`, “inactive”.
As for `CCOC(=O)CSc1nncc2ccc(OC)c(OC)c12`, the entry is “inactive”.
For the compound `CCOC(=O)Nc1ccc2c(c1)N(C(=O)CCN1CCN(CCO)CC1)c1ccccc1CC2`, the Potency entry was “inactive”.
Take `C#CCCCCCCCCCCCCCCCC(=O)O`: the Potency result was “inactive”.
As for `COc1ccc(C(=O)NC(C)c2nccs2)cc1OC1CCN(C(C)C)CC1` (centres undefined), the entry is “inactive”; as for `O=C(c1ccc(C(F)(F)F)cc1)N1CCC(c2nc(-c3ccc(S(=O)(=O)N4CCCC4)cc3)no2)CC1`, 18.4 µM (active); as for `O=C(CCn1c(SCC(=O)c2ccccc2)nc2ccccc2c1=O)NCc1ccc(F)cc1`, “inactive”.
On to `COC(=O)c1sc(NC(=S)NC(=O)c2ccc(C)cc2)nc1C`, for which the Potency result is “inactive”.
As for `CCCC(=O)Nc1cc2nn(-c3ccccc3)nc2cc1C`, the entry is “inactive”; as for `O=C1C(c2ccccn2)=[N+]([O-])c2ccccc21`, “inactive”; as for `O=C(O)c1cc(S(=O)(=O)N2CCCCCC2)c(Cl)cc1Cl`, “inactive”.
For the compound `COc1cccc(C(=O)Nc2ccc3oc(-c4ccc5ccccc5c4)nc3c2)c1`, the Potency is 10.3 µM (active).
As for `CCNC(=O)C1(C)CCN(Cc2ccc(C(=O)OCC)o2)C1` (centres undefined), the entry is “inactive”; as for `COc1ccc(N(CC(=O)Nc2cccc3ccccc23)S(C)(=O)=O)c(OC)c1`, “inactive”; as for `Cc1cccc(N2CCN(C(=O)CCSCc3ccccc3F)CC2)c1C`, 20.6 µM (active).
`CC(C)CN(C(=O)CSc1nncn1C)C1CCS(=O)(=O)C1` (centres undefined): the Potency entry was “inactive”.
Next, `CCOC(=O)C1CCCN(C(=O)c2ccc(C)c(F)c2)CC1` (centres undefined): “inactive”.
As for `COc1ccccc1C(=O)Nc1ccnn1C1CCN(Cc2cnn(C)c2)CC1`, the entry is “inactive”.
As for `Cc1cccc(C)c1NC(=O)CS(=O)CC(=O)N1CCN(c2ccccc2)CC1` (centres undefined), the entry is “inactive”.
On to `COc1ccc(NC(=S)N2CCC(NC(=O)c3cccc(F)c3)CC2)cc1`, for which the Potency entry was “inactive”.
In the case of `COC(=O)[C@@]12C[C@@H](CC(=O)N3CCC(c4ccccc4)CC3)C(=O)N(Cc3ccccc3)C1=CCC(C)(C)C2`, the Potency is 14.6 µM (active).
Next, `O=C(CSc1nnc(-c2ccccc2O)o1)NC1CCCCC1`: “inactive”; `COCc1[nH][nH]c(=O)c1C=Nc1ccc(F)cc1F`: “inactive”; `Cc1cccc(OCC(O)CN2CCN(CCN3C(=O)c4cccc5cccc(c45)C3=O)CC2)c1C` (centres undefined): 25.9 µM (active).
Take `COc1ccc(NS(=O)(=O)c2cc3c(cc2C)N(C(C)=O)CCO3)cc1`: the Potency entry was “inactive”.
Next, `COc1cc(CC(=O)N2CCC(n3nccc3NC(=O)C3CC3)CC2)cc(OC)c1OC`: “inactive”; `Nn1cnnc1N/N=C/c1cc([N+](=O)[O-])c(Cl)cc1Cl`: “inactive”; `COC(=O)c1ccccc1NC(=O)CSc1nnnn1C`: “inactive”.
Next, `Cc1ccc2nc(NC(=O)C3CCN(S(=O)(=O)c4ccc5c(c4)oc(=O)n5C)CC3)sc2c1`: 14.6 µM (active); `COc1ccc(OC)c(-n2nnc3c(sc4nc(C)c(Br)c(C)c43)c2=O)c1`: “inactive”.
Next, `CCN(CC)P(=O)(C(NC(=O)OC)C(F)(F)C(F)(F)C(F)(F)C(F)F)N(CC)CC` (centres undefined): “inactive”.
As for `Cc1ccc(-c2nnn(CC(=O)N(Cc3ccco3)C(C(=O)NC(C)(C)C)c3ccncc3)n2)o1` (centres undefined), the Potency entry was “inactive”.
Next, `CCOC(=O)c1sc(NC(=O)CSc2ncccn2)c(C#N)c1C`: “inactive”; `O=C(Cc1cccc2ccccc12)NCCC1=CCCCC1`: 29.1 µM (active); `O=C(Nc1ccccc1Cl)O/N=C(/c1ccccc1)c1ccccn1`: “inactive”.
As for `Cc1noc(NS(=O)(=O)c2ccc(NC(=O)C34CCC(CC3)C4)cc2)c1C`, the entry is “inactive”; as for `CC1(C)O[C@@H]2[C@H](O1)[C@@H](COS(=O)(=O)O)O[C@H]2n1ccc(=O)[nH]c1=O`, “inactive”; as for `CCC(C(=O)Nc1cccc(-c2nc3cccnc3s2)c1C)c1ccccc1` (centres undefined), 20.6 µM (active).
Next, `Nc1nnc(SCCN2C(=O)c3ccccc3S2(=O)=O)s1`: “inactive”.
On to `O=C(O)CC1(CC(=O)Nc2cccc(C(F)(F)F)c2)CCCC1`, for which the Potency result is “inactive”.
In the case of `O=C(O)c1ccccc1-c1ccccc1C(=O)NCCc1ccccc1`, the Potency result was “inactive”.
Next, `COc1ccc(N2CCN(C(=O)c3c(C)oc4nc(C)nc(N5CCCC5)c34)CC2)cc1`: “inactive”.
Next, `CCOC(=O)c1sc2nc(C)nc(SCC(N)=O)c2c1C`: “inactive”.
As for `CCOc1ccccc1NC(=O)Cc1cccs1`, the entry is “inactive”; as for `COc1ccc(CCNC(=O)COC(=O)Cc2cccc(F)c2)cc1`, “inactive”.
In the case of `CC(C)Sc1nc(N)nc2c1ncn2C1OC(CO)C(O)C1O` (centres undefined), the Potency entry is “inactive”.
As for `N#CC1=C(N)N(c2ccccc2)C2=C(C(=O)CCC2)C1c1ccccc1` (centres undefined), the entry is “inactive”.
As for `COc1ccc(CCNC(=O)CC2SC(=Nc3cc(C)cc(C)c3)NC2=O)cc1OC` (centres undefined), the entry is “inactive”.
Next, `Cc1cccc(C)c1NC(=O)C1(N(C(=O)c2ccccn2)c2ccc(O)cc2)CCCCC1`: “inactive”.
For the compound `COc1ccc(CCNC(=O)c2ccc(NC(=O)CC3SC(N4CCCCC4)=NC3=O)cc2)cc1OC` (centres undefined), the Potency result was “inactive”.
Turning to `COc1cc(-c2cc(C(=O)OCC(=O)Nc3ccc4c(c3)OCO4)c3ccccc3n2)cc(OC)c1OC`, the Potency result is “inactive”.
As for `CCOC(=O)C1=C(COC(=O)[C@H](C)NS(=O)(=O)c2ccccc2F)NC(=O)NC1C` (some centres undefined), the entry is “inactive”.
Consider `CCC1=C(C(=O)OC)C(c2cc(OC)ccc2OC)C(C#N)=C(N)O1` (centres undefined), for which the Potency result was “inactive”.
Next, `CCC1CCCCN1S(=O)(=O)Cc1ccccc1Cl` (centres undefined): “inactive”; `Nc1nnn(CC(=O)N/N=C/c2ccc(O)cc2)n1`: “inactive”.
On to `CCOC(=O)C1CCCN(C(=O)CSc2nnc3nc(C)cc(C)n23)C1` (centres undefined), for which the Potency is 20.6 µM (active).
Next, `CC(C)c1cc(Cn2c3ccccc3c(=O)n2C(C)Cn2cc(C3CC3)nn2)on1` (centres undefined): “inactive”; `Cc1ccc(NC(=O)c2cn3c4c(ccc(Cl)c4c2=O)OC(C)C3)cc1C` (centres undefined): “inactive”.
Next, `COC(=O)C1=C(C)Nc2ncnn2C1c1ccco1` (centres undefined): “inactive”; `COc1ccc(Nc2cc(Cl)ccc2C(=O)O)cn1`: “inactive”; `Cn1c(CC(=O)Nc2ccc(F)cc2)nnc1SCC(=O)NC1CCCCC1`: “inactive”.
For `Cc1nc2ccc(C(=O)N/N=C/c3ccc(O)cc3)cc2[nH]1`, the Potency entry is “inactive”.
Next, `Cc1ccc(C)c(S(=O)(=O)n2cnc3ccccc32)c1`: “inactive”; `Cc1ccccc1Nc1nc(-c2cccnc2)cs1`: “inactive”; `Cc1ccc(-n2c(=O)c(C#N)cc3c(=O)n4ccccc4nc32)cc1C`: 23.1 µM (active).
In the case of `Cc1cccc(C(=O)Nc2ccc(Oc3cnccn3)cc2)c1`, the Potency result is “inactive”.
Next, `O=C(Nc1ccc(NC(=O)c2cccs2)cn1)c1ccco1`: “inactive”; `CC(=O)OCC(COC(C)=O)OC(C)=O`: “inactive”.
Next, `COc1ccccc1N1CCN(C(=O)C(=O)N/N=C/c2ccccc2F)CC1`: “inactive”; `CCCCN(C(=O)/C=C/c1ccco1)c1c(N)n(CC(C)C)c(=O)[nH]c1=O`: “inactive”.
For `CCOc1nc(NCCN2CCOCC2)nc(Nc2ccc(C)cc2)n1`, the Potency entry was “inactive”.
Next, `O=C(CSc1ncnc2scc(-c3ccccc3)c12)NCc1ccc2c(c1)OCO2`: “inactive”.
Consider `O=C(NC(=O)c1ccccc1)Nc1ccccc1O`, for which the Potency result is “inactive”.
